PubChem BioAssay
The source made the active and inactive calls. Unless noted, no rule for the calls is given here.

Columns and labels:
[1] = compound effects on lung adenocarcinoma cell viability – A549, calcein-AM fluorescence, 48 h, basal, profiling panel (AID 1162); conditions: higher = more signal; also: test concentration not given here
[2] = compound effects on differentiated 3T3-L1 adipocyte viability – cell-based, 3T3-L1 adipocytes, calcein-AM fluorescence, 48 h, basal, profiling panel (AID 1163); conditions: 3T3-L1 adipocytes viability, higher = more signal; also: test concentration not given here
[3] = compound effects on hepatocellular carcinoma cell viability – HepG2, calcein-AM fluorescence, 48 h, basal, profiling panel (AID 1164); conditions: higher = more signal; also: test concentration not given here
[4] = compound effects on multiple myeloma cell viability – MM1S, calcein-AM fluorescence, 48 h, basal, profiling panel (AID 1165); conditions: higher = more signal; also: test concentration not given here
[5] = calcein-AM signal in unstimulated myeloma cells – cell-based, calcein-AM fluorescence, 48 h, PK04 Diversity Set, profiling panel (AID 1166); conditions: RPMI8226 myeloma viability, higher = more signal;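 also: cells grown under basal conditions without added stimulus; test concentration not given here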
[6] = JC-1 mitochondrial signal, unstimulated HepG2 cells – cell-based, JC-1 fluorescence, 24 h, 100 nL compound, profiling panel (AID 1167); conditions: HepG2 mitochondrial potential, higher = more signal; also: test concentration not given here
[7] = JC-1 mitochondrial signal, unstimulated adipocytes – cell-based, JC-1 fluorescence, 3T3-L1 adipocytes, 24 h, 100 nL compound, profiling panel (AID 1168); conditions: JC-1 mitochondrial fluorescence, higher = more signal, called active from +8 up or from −8 down; also: test concentration not given here
[8] = JC-1 mitochondrial signal, unstimulated myeloma cells – cell-based, JC-1 fluorescence, RPMI8226, 24 h, 100 nL compound, profiling panel (AID 1169); conditions: JC-1 mitochondrial potential fluorescence, higher = more signal; also: test concentration not given here
[9] = JC-1 mitochondrial signal, unstimulated MM1S myeloma – cell-based, JC-1 fluorescence, 24 h, 100 nL compound, profiling panel (AID 1170); conditions: MM1S mitochondrial potential, higher = more signal; also: test concentration not given here
[10] = resazurin metabolic signal in A549 cells – cell-based, resazurin fluorescence, 24 h, PK04 Diversity Set, profiling panel (AID 1171); conditions: A549 viability, higher = more signal, called active from +8 up or from −8 down; also: test concentration not given here
[11] = resazurin metabolic signal in HepG2 cells – cell-based, resazurin fluorescence, 24 h, PK04 Diversity Set, profiling panel (AID 1172); conditions: HepG2 viability, higher = more signal; also: test concentration not given here
[12] = budding yeast growth changes without added modifier – OD600, strain BY4716, 24 h, basal condition, primary screen (AID 1173); conditions: S. cerevisiae BY4716 growth, OD600, 24 h; higher = more signal, called active from +8 up or from −8 down
[13] = viability profiling in MM1S myeloma cells – cell-based, resazurin fluorescence, basal, 24 h, PK04 Diversity Set, profiling panel (AID 1174); conditions: higher = more signal, called active from +8 up or from −8 down; also: test concentration not given here
[14] = target: Dihydroorotate dehydrogenase (quinone), mitochondrial (Plasmodium falciparum (isolate 3D7)) (UniProt Q08210); assay: inhibition of P. falciparum DHODH – biochemical, C-terminal His tag, absorbance 600 nm, primary screen (AID 1175); conditions: PfDHODH enzyme, DCIP absorbance 600 nm; higher = more signal, called active from +8 up or from −8 down;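 also: recombinant parasite enzyme with a five histidine tag at its C terminus; test concentration not given here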
Sequence of Dihydroorotate dehydrogenase (quinone), mitochondrial (Plasmodium falciparum (isolate 3D7)) (Q08210 whole entry, looked up): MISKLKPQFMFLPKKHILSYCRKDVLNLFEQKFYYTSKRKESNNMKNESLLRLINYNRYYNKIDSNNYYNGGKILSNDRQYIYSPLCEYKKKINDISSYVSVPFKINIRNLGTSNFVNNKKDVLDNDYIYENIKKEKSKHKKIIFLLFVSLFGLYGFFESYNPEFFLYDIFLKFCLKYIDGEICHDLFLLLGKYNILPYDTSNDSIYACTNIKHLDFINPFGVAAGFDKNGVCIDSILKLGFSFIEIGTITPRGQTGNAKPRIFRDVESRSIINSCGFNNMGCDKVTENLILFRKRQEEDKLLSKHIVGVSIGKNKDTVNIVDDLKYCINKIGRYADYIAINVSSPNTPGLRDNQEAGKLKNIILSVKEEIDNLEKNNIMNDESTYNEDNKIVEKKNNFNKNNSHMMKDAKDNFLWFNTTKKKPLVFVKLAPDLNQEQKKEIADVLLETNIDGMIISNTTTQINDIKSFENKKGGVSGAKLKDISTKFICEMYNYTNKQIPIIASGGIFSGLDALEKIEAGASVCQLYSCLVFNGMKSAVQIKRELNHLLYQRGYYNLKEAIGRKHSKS

[15] = inhibition of PAO1 biofilm formation – strain PAO1, LB-PBS medium, absorbance 600 nm, primary screen (AID 1176); also: test concentration not given here; conditions: P. aeruginosa PAO1 growth/biofilm, A600, 12 h; higher = more signal
[16] = growth modulation of vineyard yeast isolate – strain RM11-1a, OD600, basal, 24 h, primary screen (AID 1177);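 also: cultures grown under basal conditions with no added stressor; test concentration not given here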; conditions: S. cerevisiae RM11-1a growth, OD600, 24 h; higher = more signal, called active from +8 up or from −8 down
[17] = growth of efflux-deficient E. coli DRC39 – strain DRC39, OD650, 24 h, E. coli filamentation inducers, primary screen (AID 1178);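 also: growth measured as culture turbidity by optical density at 650 nm; test concentration not given here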; conditions: E. coli DRC39 acrAB, higher = more signal, called active from +8 up or from −8 down
[18] = growth of efflux-deficient E. coli DRC39 – strain DRC39, OD650, 48 h, E. coli filamentation inducers, primary screen (AID 1179);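 also: screen aims at cell division blockers that make cells filament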; conditions: E. coli DRC39 delta-acrAB growth, higher = more signal, called active from +8 up or from −8 down
[19] = viability profiling in RPMI8226 myeloma cells – cell-based, resazurin fluorescence, basal, 24 h, PK04 Diversity Set, profiling panel (AID 1180); conditions: higher = more signal;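 also: RPMI8826 multiple myeloma cell line at 5000 cells per well; test concentration not given here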
[20] = target: E3 ubiquitin-protein ligase XIAP (Homo sapiens) (UniProt P98170); assay: small molecules binding XIAP protein – biophysical, small-molecule microarray, fluorescence 635 nm, primary screen (AID 1181); conditions: higher = more signal;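 also: score merges 667 nm emission and signal to noise over triplicate slides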
Sequence of E3 ubiquitin-protein ligase XIAP (Homo sapiens) (P98170 whole entry, looked up): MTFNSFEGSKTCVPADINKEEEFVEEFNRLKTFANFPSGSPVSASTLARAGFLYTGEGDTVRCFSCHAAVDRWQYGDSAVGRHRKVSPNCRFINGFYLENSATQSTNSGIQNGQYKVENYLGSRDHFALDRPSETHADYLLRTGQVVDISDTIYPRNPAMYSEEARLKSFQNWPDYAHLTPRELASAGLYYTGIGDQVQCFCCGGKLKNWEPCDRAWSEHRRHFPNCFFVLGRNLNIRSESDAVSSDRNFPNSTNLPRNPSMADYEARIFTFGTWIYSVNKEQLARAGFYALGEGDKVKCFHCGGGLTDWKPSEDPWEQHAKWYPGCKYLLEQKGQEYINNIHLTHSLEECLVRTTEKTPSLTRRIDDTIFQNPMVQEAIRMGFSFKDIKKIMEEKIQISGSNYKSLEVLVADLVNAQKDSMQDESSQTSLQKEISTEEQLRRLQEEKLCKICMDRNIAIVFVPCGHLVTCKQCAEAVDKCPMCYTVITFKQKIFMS

| Compound | z-score [1] | z-score [2] | z-score [3] | z-score [4] | z-score [5] | z-score [6] | z-score [7] | z-score [8] | z-score [9] | z-score [10] | z-score [11] | z-score [12] | z-score [13] | composite z-score [14] | z-score [15] | z-score [16] | z-score [17] | z-score [18] | z-score [19] | composite z-score [20] |
| --- | --- | --- | --- | --- | --- | --- | --- | --- | --- | --- | --- | --- | --- | --- | --- | --- | --- | --- | --- | --- |
| CCCC=C(CCC)[C@@H](NS(=O)(=O)c1ccccc1)c1ccc(C(F)(F)F)cc1 | -2.27 | -0.287 | -2.34 | -2.55 | -4.06 | -3.56 | -0.634 (inactive) | -0.981 | -2.47 | -0.795 (inactive) | -0.574 | 0.892 (inactive) | -2.56 (inactive) | -0.62 (inactive) | -0.415 (inactive) | 1.07 (inactive) | -0.28 (inactive) | -0.428 (inactive) | -3.59 | 0.0039 |
| COC(=O)c1c(CC[C@@H](CO)NC(=O)N[C@@H](C)Cn2cc(C3(O)CCCC3)nn2)oc(C(C)=O)c1C(=O)OC | 0.329 | 1.45 | -0.299 | -2.1 | -0.371 | -0.428 | 1.04 (inactive) | -0.357 | 0.932 | -0.514 (inactive) | -1.1 | -0.724 (inactive) | -0.345 (inactive) | -3.31 (inactive) | 0.0793 (inactive) | -0.429 (inactive) | -0.0257 (inactive) | -0.687 (inactive) | -0.88 | -0.184 |
| CCCCC(=C=CC[C@H](O)c1ccccc1OCCO)C[C@H](O)c1ccccn1 | 0.747 | -0.547 | 1.04 | 0.7 | -0.327 | 0.21 | 0.589 (inactive) | -0.45 | -1.14 | 0.412 (inactive) | 0.973 | -1.8 (inactive) | 0.843 (inactive) | -1.36 (inactive) | 0.0235 (inactive) | 0.0401 (inactive) | 0.917 (inactive) | 0.726 (inactive) | 1.13 | 0.104 |
| C=C(C)[C@@H]1CC=C(C(O)C2C=CC3C(=O)N(C4CCCCC4)C(=O)C3N2Nc2ccc(OC)cc2)CC1 (stereo not given in full) | -0.447 | -1.46 | 0.319 | 0.0801 | -0.0663 | -0.227 | -0.836 (inactive) | -0.393 | -1.4 | 0.784 (inactive) | 0.14 | 0.702 (inactive) | -0.0469 (inactive) | -0.157 (inactive) | 0.987 (inactive) | 0.0587 (inactive) | -0.703 (inactive) | -0.0015 (inactive) | 0.199 | 0.356 |
| CC(C)NC(=O)[C@@]1(Cc2ccccc2I)c2ccccc2C(=O)N(Cc2ccccc2C(F)(F)F)[C@H]1c1ccc(CO)cc1 | 0.325 | 1.77 | 0.289 | -1.43 | -1.66 | 0.347 | 0.536 (inactive) | -0.476 | 0.749 | 0.444 (inactive) | 0.406 | 0.835 (inactive) | 1.09 (inactive) | -0.327 (inactive) | 0.82 (inactive) | -0.272 (inactive) | 0.52 (inactive) | -0.319 (inactive) | 0.508 | -0.206 |
| COCCOC(=O)N1C(=O)[C@@]2(c3cc(C#Cc4ccc(OC)cc4)ccc31)[C@H](C(N)=O)[C@H]1C(=O)O[C@H](c3ccccc3)[C@H](c3ccccc3)N1[C@@H]2c1ccc(OCCO)cc1 | -1.42 | 0.879 | -0.656 | -1.79 | -2.31 | -1.59 | 2.52 (inactive) | -0.57 | -1.39 | 0.676 (inactive) | 0.0456 | 1.61 (inactive) | -1.41 (inactive) | -0.0352 (inactive) | 1.71 (inactive) | 2.42 (inactive) | -0.315 (inactive) | -0.697 (inactive) | -1.82 | -0.157 |
| COc1ccc(C(=O)Nc2ccc(CN3C(=O)[C@@]4(O[C@@H](CC(=O)N5Cc6ccccc6C[C@H]5CO)[C@H]([Si](C)(C)c5ccc(OC)cc5)[C@H]4C)c4ccccc43)cc2)cc1 | -0.0018 | 0.844 | -0.856 | -1.84 | -0.881 | 0.489 | 0.749 (inactive) | -0.957 | -1.05 | 0.143 (inactive) | 0.473 | -0.273 (inactive) | -1.66 (inactive) | -3.48 (inactive) | 0.896 (inactive) | 1.23 (inactive) | 0.704 (inactive) | 0.241 (inactive) | -1.04 | -0.127 |
| CC(C)=CCCC(C)=CC(O)C1C=CC2C(=O)N(c3ccccc3)C(=O)C2N1Nc1ccc([N+](=O)[O-])cc1 (stereo not given) | -0.498 | 0.701 | -0.0971 | -1.2 | -0.186 | -1.07 | -1.44 (inactive) | 0.417 | 1.41 | -0.214 (inactive) | -0.674 | -1.14 (inactive) | -0.753 (inactive) | -0.697 (inactive) | 0.492 (inactive) | -0.853 (inactive) | -1.49 (inactive) | -1.43 (inactive) | -0.276 | 0.0817 |
| C[C@H]1ON(c2ccccc2)[C@@H](c2ccccc2)[C@@H]1C(=O)N1C(=O)OC[C@@H]1c1ccccc1 | -0.279 | 0.261 | -0.941 | 0.608 | -0.144 | -1.24 | 0.46 (inactive) | 0.488 | -0.127 | 0.535 (inactive) | 0.565 | 0.551 (inactive) | 0.715 (inactive) | -0.199 (inactive) | -0.189 (inactive) | 1.5 (inactive) | 0.259 (inactive) | -0.0075 (inactive) | 0.942 | -0.123 |
